# Source: PubChem BioAssay (National Center for Advancing Translational Sciences (NCATS))
# Lassa entry inh = inhibitors of Lassa virus binding or cell entry. Lassa virus pseudotype entry inhibition, cell reporter. actives 1.2% (n = 300,000). Potency, µM (doses to about 37.9 µM), inactives show at the highest dose activity change, negative = inhibition, hits mostly inhibitors; calls by dose curve; tested in HEK293 cells; note: potency is the fitted concentration of half-maximal effect; nearly all actives have a fitted effect of over 50% in size
# Vaccinia Venus = vaccinia inhibition (Venus reporter); Vaccinia virus Venus reporter expression, fluorescence; Potency, µM (top dose mostly 36.5 µM), for the others: at the top dose activity change, negative = inhibition, hits mostly inhibitors; actives 0.46% (n = 330,000); AID 720580; calls by dose curve; tested in A549 cells; note: potency is the fitted concentration of half-maximal effect; nearly all actives have a fitted effect of over 30% in size
# FMDV inh = antivirals against foot and mouth disease virus. FMDV antiviral cell-based qHTS. Potency, µM (top dose mostly 57.9 µM), for inactives: top-dose activity change, negative = inhibition, most hits filed as inhibitors. actives 1.2% (n = 410,000); calls by dose curve; tested in HEK293T cells; note: read-out not given here; potency is the fitted concentration of half-maximal effect; nearly all actives have a fitted effect of over 45% in size
# MARV entry inh = Marburg virus entry inhibition; Marburg virus pseudotyped entry inhibition, cell reporter; Potency, µM (doses to about 37.8 µM), inactives show at the highest dose activity change, negative = inhibition, actives largely listed as inhibitors; actives 1.8% (n = 300,000); calls by dose curve; tested in HEK293 cells; note: potency is the fitted concentration of half-maximal effect
# Vaccinia mCherry = vaccinia inhibition (mCherry reporter); actives 0.63% (n = 310,000); Potency, µM (series often up to 36.5 µM), without a hit: at the highest dose activity change, negative = inhibition, most hits filed as inhibitors; Vaccinia virus mCherry reporter infection, fluorescence; calls by dose curve; tested in A549 cells; note: potency is the fitted concentration of half-maximal effect; nearly all actives have a fitted effect of over 35% in size
# HCMV inh = human cytomegalovirus inhibition; activity change, negative = inhibition, % at 57.5 µM; actives 4.5% (n = 410,000); HFF cells, HCMV-luciferase reporter, 72 h; stronger effect = lower value; in the data active = activity change below about -60%; inconclusive = no clear call, values can overlap the other calls; inactive = above about -39%
#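 Two compound doses tested in HFFs infected with HCMV-luciferase, MOI 1 PFU/cell, 72 h at 37C. Lysate luminescence read with OneGlo; data normalized against buffer-only and 10uM Salinomycin inhibitor controls.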
# Numbers without * were called inactive; i = inactive; ? = inconclusive; / = not tested or not shown; [ ] = remark or other dose. Rows were chosen to be rich in hits. Some 6.5% of all compounds tested hit in one or more screens of this group. % is set by controls: 0 for no effect and ±100 for the full control effect.
SMILES,Lassa entry inh,Vaccinia Venus,FMDV inh,MARV entry inh,Vaccinia mCherry,HCMV inh
O=C1C=C(NCc2ccccc2)CCC1,4%,-10%,-19%,?,i,-13
C(=C\c1nc2ccccc2[nH]1)/c1ccccc1,?,/,16µM*,?,/,10
CC(C)(C)n1nnnc1C(CCc1ccccc1)N1CCC(n2c(=O)[nH]c3ccccc32)CC1 (configuration not stated),/,-23%,32µM*,/,-20%,-99*
O=C(NC1CCCCCC1)C1CCN(C(=O)N2CCOc3ccccc32)CC1,3%[46.1 µM],-12%,-16%,/,-8%,47
CCN(CC)CCOc1nnc(-c2ccc(OC)cc2)c2ccccc12,/,/,11%,/,/,-72*
COC(=O)[C@@]1(Sc2ccc(OC)cc2)CC(=O)N(c2ccc(OC(C)C)cc2CO)[C@@H]1c1ccc(OC(C)C)c(OC)c1,/,/,/,/,/,18
CCn1c(C(=O)NCc2ccccc2OC)cc2sccc21,/,-11%,-6%,6%[46.1 µM],-17%,-16
Cc1cc(C)n2cc(CSc3ccc(Br)cc3)nc2n1,4%[46.1 µM],-4%,19%,30%[46.1 µM],i,30
CCn1cc(CN2CCC(C(=O)Nc3cccc(-c4cccc(F)c4)c3)CC2)cn1,-15%,-24%,0%,-25%,-7%,-63*
COc1ccc(OCCN2CCN(C(=O)c3ccc(OC(F)F)c(OC)c3)CC2)cc1,-26%[46.1 µM],-12%,-28%,?,-4%,-63*
C[N+]12CCC(CC1)C(=C(c1ccccc1)c1ccccc1)C2,?,?,-17%,1%,?,?
COc1ccc(CNC(=O)CCc2c(C)nn(-c3ccc(N4CCCCC4)nn3)c2C)c(OC)c1,-20%[46.1 µM],-13%,11%,/,-5%,-15
COc1ccccc1NC(=O)COc1ccccc1C(=O)c1cnn(-c2ccccc2)c1,/,/,57%,-5%,/,22
COc1ccc(-c2cc(C(=O)Nc3ccc(C)cc3)no2)cc1,0%,-8%,23%,9%,i,43
O=C(CSc1ccc2ccccc2n1)N/N=C/c1ccc(O)cc1,/,/,-13%,/,/,-32
CCOC(=O)[C@@H]1CSc2[nH]c(=O)sc2[C@@H]1c1ccccc1,/,/,/,-4%,/,/
Oc1ccc(Br)cc1C1C=C(c2ccc3c(c2)OCO3)NC(c2ccc(Br)cc2)N1 (configuration not stated),/,-12%,/,/,30%,/
CCCCSP1(=S)NCCCN1,-16%,10%,-1%,12%,/,-13
Cc1nnc(N(CCC#N)CCC#N)s1,21%,-8%,-16%,?,-11%[1.46 µM],-72*
C[C@]12CC[C@H]3C(CCC4(O)CC(O)CC[C@]34C=O)C1=CC[C@H]2c1ccc(=O)oc1 (some centres not stated),/,/,-6%,/,/,-99*
CCC(=O)NC(c1ccco1)c1cc(Cl)c2cccnc2c1O (configuration not stated),?,?,-15%,?,7.9µM*,-97*
COc1c(C(N)=O)cc(-c2ccc(Cl)cc2)cc1-c1ccc(S(N)(=O)=O)cc1,25µM*,/,/,/,/,/
CCn1c(Oc2ccc(F)cc2F)nc2c1c(=O)n(C)c(=O)n2C,19%[46.1 µM],0%,-28%,-2%[46.1 µM],-1%,-21
COc1ccc2c(c1)C(CC(C)=O)N(c1ccc(-c3cccs3)cc1)C(c1ccsc1)=C2 (configuration not stated),/,-5%,-10%,/,0%,-90*
O=C(NCc1ccc2[nH]c3c(c2c1)CCCC3)c1ccc(S(=O)(=O)N2CCCC2)cc1,?,7%,0%,-4%,-6%,-79*
SMILES,Lassa entry inh,Vaccinia Venus,FMDV inh,MARV entry inh,Vaccinia mCherry,HCMV inh
CN(C)CCCN(CCCNC(=O)/C=N\O)Cc1ccccc1,/,/,/,-13%,/,/
COc1ccc(S(=O)(=O)N2CC3CC(C2)c2cccc(=O)n2C3)cc1 (configuration not stated),-9%,-1%,-2%,-26%[46.1 µM],6%,-65*
CC(C)CN(CC(C)C)CC(O)Cn1cc(/C=C/C(=O)c2ccccc2)c2ccccc21 (configuration not stated),?,-14%,-14%,2%[46.1 µM],-23%,23
O=C(N/N=C/c1ccccn1)c1ccco1,-17%,/,0%,23%,/,-1
S=C1SCN(Cc2cccnc2)CN1Cc1cccnc1,?,-13%,?,?,-21%,-95*
O=C(COC(=O)c1cccnc1)Nc1ccc2c(c1)OCO2,/,/,2%,/,/,-84*
COc1cccc(C(c2nnnn2-c2ccc3c(c2)OCCO3)N2CCC(n3c(=O)[nH]c4ccccc43)CC2)c1OC (configuration not stated),/,-21%,-25%,/,-15%,-97*
CN(C)CCCN(C(=O)CCc1ccccc1)c1nc2ccc(F)cc2s1,-18%,-12%,-15%,-29%,-12%,-12
Cn1c(Cl)cnc1C1CC(=O)c2cc(Cl)ccc2O1 (configuration not stated),?,-14%,20µM*,10µM*,-2%,-96*
CN(C)c1ccc(C=NC2CCc3ccccc32)cc1 (configuration not stated),/,-15%,/,/,12%,/
N#CCC(=O)Nc1ccc(C(=O)NNC(=S)NC2CC2)cc1,?,-13%,6%,8%,i,-97*
COc1ccc2c(c1)CCC1C2CC[C@@]2(C)C(O)CCC12 (some centres not stated),/,10%,11%,/,-2%,/
COC(CNC(=O)C1CCN(C(=O)c2cc3oc(C)cc3n2Cc2c(F)cccc2Cl)CC1)OC,?,-4%,0%,?,-14%,-67*
CC1(C(=O)NC2CCCCC2)CCC(=O)N1Cc1cccnc1 (configuration not stated),/,-12%,7%,/,i,-82*
CN1CCN(c2ccc(NC(=O)Oc3ccccc3)cc2)CC1,4%,-1%,46%,?,-8%,-13
CCCN(CCC)CCCNC(=S)Nc1ccc2nc(N3CCCC3)cc(C)c2c1,/,/,-13%,/,/,-81*
c1coc(CNc2c3c(nc4ccccc24)CCC3)c1,-2%,/,?,?,/,-69*
CCCCNC(=S)N(C)/N=C/c1c(F)cccc1F,-19%,-8%,-3%,3%,-15%,-90*
COc1ccccc1C(=O)OCC(=O)Nc1ccc(N2CCCCC2)cc1,/,-11%,/,/,-3%,/
C#CCN1C(=O)[C@]2(OCCC=C[C@@H]2C)c2cc(OC)ccc21,/,/,/,9%[14.2 µM],/,/
Cc1ccc(-c2nc(N=Nc3ccc(O)cc3)n[nH]2)cc1,?,?,35%,-6%,?,-100*
